# Reference: PubChem BioAssay (EPA / NIEHS)
# Inconclusive results are not listed. Some structures have more than one record in an assay (separate samples or runs), and their calls can disagree. Active and inactive are the calls of the source. How the source made its calls, unless noted: active means hit-call score of the fitted dose curve at least 0.9, where 1 is the maximum; inconclusive means response in the unintended direction; inactive means score below 0.9.
# Experiments:
# [1] = target: Estrogen receptor beta (Homo sapiens) (UniProt Q92731); test: OT_ER_ERbERb_0480: Odyssey Thera (OT) 8-hour HEK293T Protein-Complementation Assay for Estrogen Receptor-beta/-beta Homodimer (AID 2283357);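 further: active means signal gain over DMSO baseline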
# Outline: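 Cells (HEK293T, stable ER-beta LBD PCA pair) are treated 8 hours, fixed and Draq5-stained; signal is fluorescence intensity increase relative to vehicle, fitted in the gain direction.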
# [2] = target: Nuclear receptor subfamily 1 group I member 2 (Homo sapiens) (UniProt O75469); test: NVS_NR_hPXR: NovaScreen (NVS) Nuclear Receptor Binding Assay for human Pregnane X Receptor (PXR) (AID 2283365);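 further: a drop in FRET signal versus DMSO baseline means the compound binds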
# Outline: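 Cell-free binding assay with extracted human PXR protein, read by TR-FRET 2 h after dosing; loss of signal relative to DMSO baseline indicates binding. Primary screen at 25 uM in duplicate, actives retested in concentration series.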
# [3] = target: Estrogen receptor beta (Homo sapiens) (UniProt Q92731); test: OT_ER_ERbERb_1440: Odyssey Thera (OT) 24-hour HEK293T Protein-Complementation Assay for Estrogen Receptor-beta/-beta Homodimer (AID 2283380);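 further: fluorescence gain from ER beta LBD homodimer complementation read by laser scanning cytometry; scored as signal increase over DMSO baseline for both agonists and antagonists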
# Outline: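 Fluorescence increase, nuclear for agonists or whole-cell for antagonists, relative to DMSO vehicle, quantified by laser scanning cytometer after fixation and Draq5 staining. Readout from 24 h treatment of HEK293T cells carrying complementation-paired ER beta LBD (aa 310-547).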
# [4] = target: Androgen Receptor/SRC-1 Co-activator, AR (gene 367) (UniProt P10275); test: OT_AR_ARSRC1_0480: Odyssey Thera (OT) 8-hour HEK293T Protein-Complementation Assay for Androgen Receptor/SRC-1 Co-activator (AID 2283354);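 further: hits raise the complementation signal above DMSO so AC50 marks enhancers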
# Outline: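 Measures AR/SRC-1 binding by Venus YFP fragment complementation in HEK293T stable lines at 8 h post-dose. Imaging quantifies the 488nm nucleus/cytoplasm ratio in ≥400 cells; DMSO defines baseline.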
# [5] = target: Agonist Androgen Response Element (ARE), AR (gene 367) (UniProt P10275); test: OT_AR_ARELUC_AG_1440: Odyssey Thera (OT) 24-hour CHO-K1 Luciferase Assay for Agonist Androgen Response Element (ARE) (AID 2283379)
# Outline: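 Agonist mode, 24 h exposure in CHO-K1 ARE-luciferase cells; values reflect luminescence induction over vehicle.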
# [6] = target: human Thyroid Receptor Alpha (TRa), THRA (gene 7067) (UniProt P10827); test: NVS_NR_hTRa_Antagonist: NovaScreen (NVS) Nuclear Receptor Binding Assay for human Thyroid Receptor Alpha Antagonism (TRa) (AID 2283362);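 further: activity is loss of signal relative to DMSO baseline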
# Outline: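 Cell-free binding assay on extracted receptor protein, read 1 h after chemical dosing by AlphaLISA chemiluminescence; loss of signal relative to DMSO baseline marks antagonism. Primary screen ran in duplicate at 25 uM, with concentration series for actives.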
# [7] = target: Peroxisome proliferator-activated receptor gamma (Homo sapiens) (UniProt P37231); test: NVS_NR_hPPARg: NovaScreen (NVS) Nuclear Receptor Binding Assay for human Peroxisome Proliferator-activated Receptor gamma (PPARg) (AID 2283370)
# Outline: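 Cell-free binding to extracted PPARg protein, read by fluorescence polarization 2 h after dosing; loss of signal relative to DMSO baseline marks displacement. Primary screen in duplicate at 25 uM, actives retested in concentration series.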
# [8] = target: Estrogen receptor (Homo sapiens) + Estrogen receptor beta (Homo sapiens) (UniProt P03372+Q92731); test: OT_ER_ERaERb_1440: Odyssey Thera (OT) 24-hour HEK293T Protein-Complementation Assay for Estrogen Receptor-alpha/-beta Homodimer (AID 2283356);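 further: heteromer of ER alpha and ER beta binding domains; hits raise reporter fluorescence and both agonists and antagonists give an increase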
# Outline: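 HEK293T cells stably expressing a PCA pair of ERα LBD (aa 310-547) and ERβ LBD (aa 263-489) were dosed for 24 h. Fluorescence intensity increase versus DMSO vehicle was fitted as gain-of-signal.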
# [9] = target: Estrogen receptor (Homo sapiens) (UniProt P03372); test: OT_ERa_GFPERaERE_0480: Odyssey Thera (OT) 8-hour HeLa Transcription Induction Assay for Estrogen Receptor (AID 2283381; active means hit-call score of the fitted dose curve at least 0.9, where 1 is the maximum; inactive means score below 0.9)
# Outline: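 Fluorescent reporter signal, imaged by microscopy and scored with image-analysis algorithms, was taken 8 h after chemical dosing of HeLa cells; activity was fitted upward relative to DMSO.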
# PGR (gene 5241) = PGR (gene 5241) (UniProt P06401); test: NVS_NR_hPR: NovaScreen (NVS) Nuclear Receptor Binding Assay for human Progestron Receptor (PR) (AID 2283360);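 further: active means loss of bound radioligand signal versus DMSO baseline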
# Outline: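 Competitive displacement of a labelled radioligand from T47D-derived receptor protein is measured in a cell-free format. Initial testing uses 25 uM in duplicate, with positive and negative controls on every plate.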
# [10] = target: Retinoic acid receptor alpha (Homo sapiens) (UniProt P10276); test: NVS_NR_hRAR_Antagonist: NovaScreen (NVS) Nuclear Receptor Binding Assay for human Retinoic Acid Alpha Receptor Antagonism (RAR) (AID 2283358)
# Outline: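 TR-FRET, cell-free, antagonist format; 2 h incubation after dosing; DMSO = baseline; signal loss fitted; 25 uM duplicate primary, then conc. series.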
# [11] = target: rat Androgen Receptor (AR), Ar (gene 24208) (UniProt P15207); test: NVS_NR_rAR: NovaScreen (NVS) Nuclear Receptor Binding Assay for rat Androgen Receptor (AR) (AID 2283366)
# Outline: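 Cell-free radioligand binding on extracts of prostate from testosterone-pretreated rats, read by filter-based scintillation counting 18 h after dosing. Loss of bound signal fitted positively versus DMSO; primary screen in duplicate at 25 uM, actives followed up in concentration series.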
# [12] = tested on: guinea pig Dopamine Transporter (DAT), gene 100714898; test: NVS_TR_gDAT: NovaScreen (NVS) Transporter Assay for guinea pig Dopamine Transporter (DAT) (AID 2283369);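 further: active compounds lower bound radioligand signal relative to DMSO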
# Outline: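 Guinea pig striatal membranes; radioligand displacement measured by filter-based scintillation counting 2 h after dosing. Initial duplicate screen at 25 uM, then concentration-response up to 50 uM for hits; loss of signal versus DMSO baseline.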
# [13] = target: human Norepinephrine Transporter (NET), SLC6A2 (gene 6530) (UniProt P23975); test: NVS_TR_hNET: NovaScreen (NVS) Transporter Assay for human Norepinephrine Transporter (NET) (AID 2283377);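 further: cell-free membrane protein extracted from CHO cells expressing human NET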
# Outline: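 Scintillation counts of filter-retained radioligand served as the readout, taken 1 h post-dosing in a cell-free CHO-derived system. Test chemicals ran first at 25 uM in duplicate; confirmed hits were retested across concentrations.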
# [14] = target: Retinoic acid receptor alpha (Homo sapiens) (UniProt P10276); test: NVS_NR_hRARa_Agonist: NovaScreen (NVS) Nuclear Receptor Binding Assay for human Retinoic Acid Alpha Receptor Agonism (RAR) (AID 2283361)
# Outline: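 Readout is time-resolved fluorescence resonance energy transfer after a 2 h exposure of cell-free extracted receptor protein. Initial testing used 25 uM in duplicate, with concentration-response follow-up for active chemicals.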
# [15] = target: guinea pig Sigma Receptor, Non-selective Binding, SIGMAR1 (gene 100135589) (UniProt Q60492); test: NVS_OR_gSIGMA_NonSelective: NovaScreen (NVS) Nuclear Receptor Binding Assay for guinea pig Sigma Receptor, Non-selective Binding (AID 2283367)
# Outline: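 gp brain membr., radioligand displacement, 1 h, filtration + scint. counting; DMSO = baseline; 25 uM x2 primary, conc.-response confirm.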
# [16] = target: human Dopamine Transporter (DAT), SLC6A3 (gene 6531) (UniProt Q01959); test: NVS_TR_hDAT: NovaScreen (NVS) Transporter Assay for human Dopamine Transporter (DAT) (AID 2283374);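 further: activity means loss of bound radioligand signal relative to DMSO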
# Outline: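 Test chemicals were first screened in duplicate at 25 uM, with actives retested as concentration series. Displacement of a specific radioligand from cell-free human dopamine transporter was measured after 1 h by filtration and scintillation counting.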
# Sequence of Nuclear receptor subfamily 1 group I member 2 (Homo sapiens) (O75469 whole entry, looked up): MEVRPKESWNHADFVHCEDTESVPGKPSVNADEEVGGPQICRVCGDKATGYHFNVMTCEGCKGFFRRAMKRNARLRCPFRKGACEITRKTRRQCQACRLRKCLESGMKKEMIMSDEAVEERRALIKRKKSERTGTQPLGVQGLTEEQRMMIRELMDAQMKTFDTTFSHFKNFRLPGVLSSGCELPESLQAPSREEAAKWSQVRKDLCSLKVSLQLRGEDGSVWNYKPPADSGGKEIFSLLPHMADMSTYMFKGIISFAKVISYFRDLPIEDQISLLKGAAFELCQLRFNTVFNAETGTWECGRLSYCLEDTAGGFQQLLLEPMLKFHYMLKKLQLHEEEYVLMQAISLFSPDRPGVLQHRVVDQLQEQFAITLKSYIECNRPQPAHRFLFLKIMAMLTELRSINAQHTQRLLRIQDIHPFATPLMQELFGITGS
# Sequence of Retinoic acid receptor alpha (Homo sapiens) (P10276 whole entry, looked up): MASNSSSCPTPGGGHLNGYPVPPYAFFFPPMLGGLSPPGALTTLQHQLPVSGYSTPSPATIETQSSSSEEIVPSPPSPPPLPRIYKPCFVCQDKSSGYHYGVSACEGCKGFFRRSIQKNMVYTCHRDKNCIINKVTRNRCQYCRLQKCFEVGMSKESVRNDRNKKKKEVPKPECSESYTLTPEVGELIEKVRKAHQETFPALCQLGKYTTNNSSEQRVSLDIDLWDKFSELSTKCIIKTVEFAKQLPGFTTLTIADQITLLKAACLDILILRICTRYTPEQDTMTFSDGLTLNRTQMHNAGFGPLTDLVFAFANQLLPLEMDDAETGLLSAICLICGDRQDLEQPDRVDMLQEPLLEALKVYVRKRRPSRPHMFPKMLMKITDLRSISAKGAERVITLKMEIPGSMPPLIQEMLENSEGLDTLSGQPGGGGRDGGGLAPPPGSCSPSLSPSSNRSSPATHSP
# Sequence of human Norepinephrine Transporter (NET), SLC6A2 (gene 6530) (P23975 whole entry, looked up): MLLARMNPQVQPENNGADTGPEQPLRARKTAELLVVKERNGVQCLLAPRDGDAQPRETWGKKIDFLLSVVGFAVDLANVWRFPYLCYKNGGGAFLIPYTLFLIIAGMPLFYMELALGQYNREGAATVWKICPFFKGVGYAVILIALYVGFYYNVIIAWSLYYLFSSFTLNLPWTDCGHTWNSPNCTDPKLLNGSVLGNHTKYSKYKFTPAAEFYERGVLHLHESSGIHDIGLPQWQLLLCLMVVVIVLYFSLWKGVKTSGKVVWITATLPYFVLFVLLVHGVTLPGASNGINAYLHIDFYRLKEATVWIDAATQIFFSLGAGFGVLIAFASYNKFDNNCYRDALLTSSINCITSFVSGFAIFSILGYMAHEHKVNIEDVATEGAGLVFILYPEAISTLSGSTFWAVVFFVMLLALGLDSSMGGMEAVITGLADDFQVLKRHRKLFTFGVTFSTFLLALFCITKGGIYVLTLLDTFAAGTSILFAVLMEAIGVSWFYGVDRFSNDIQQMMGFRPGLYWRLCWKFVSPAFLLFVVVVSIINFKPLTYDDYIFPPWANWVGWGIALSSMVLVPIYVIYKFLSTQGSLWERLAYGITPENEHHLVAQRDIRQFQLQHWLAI
# Sequence of Peroxisome proliferator-activated receptor gamma (Homo sapiens) (P37231 whole entry, looked up): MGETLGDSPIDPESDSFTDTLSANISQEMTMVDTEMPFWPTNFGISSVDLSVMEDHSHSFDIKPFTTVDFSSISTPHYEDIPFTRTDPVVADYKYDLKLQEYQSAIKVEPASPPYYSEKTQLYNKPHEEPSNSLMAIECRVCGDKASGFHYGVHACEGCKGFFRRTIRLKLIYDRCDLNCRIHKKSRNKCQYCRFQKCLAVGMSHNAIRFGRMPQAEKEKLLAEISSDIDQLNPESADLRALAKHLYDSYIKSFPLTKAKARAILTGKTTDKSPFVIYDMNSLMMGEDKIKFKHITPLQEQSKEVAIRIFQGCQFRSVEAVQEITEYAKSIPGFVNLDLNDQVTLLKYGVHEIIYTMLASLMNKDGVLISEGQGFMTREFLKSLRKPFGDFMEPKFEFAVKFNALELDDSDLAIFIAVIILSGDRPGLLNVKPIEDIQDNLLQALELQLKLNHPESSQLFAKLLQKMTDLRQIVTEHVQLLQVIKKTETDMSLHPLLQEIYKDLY
# Sequence of Agonist Androgen Response Element (ARE), AR (gene 367) (P10275 whole entry, looked up): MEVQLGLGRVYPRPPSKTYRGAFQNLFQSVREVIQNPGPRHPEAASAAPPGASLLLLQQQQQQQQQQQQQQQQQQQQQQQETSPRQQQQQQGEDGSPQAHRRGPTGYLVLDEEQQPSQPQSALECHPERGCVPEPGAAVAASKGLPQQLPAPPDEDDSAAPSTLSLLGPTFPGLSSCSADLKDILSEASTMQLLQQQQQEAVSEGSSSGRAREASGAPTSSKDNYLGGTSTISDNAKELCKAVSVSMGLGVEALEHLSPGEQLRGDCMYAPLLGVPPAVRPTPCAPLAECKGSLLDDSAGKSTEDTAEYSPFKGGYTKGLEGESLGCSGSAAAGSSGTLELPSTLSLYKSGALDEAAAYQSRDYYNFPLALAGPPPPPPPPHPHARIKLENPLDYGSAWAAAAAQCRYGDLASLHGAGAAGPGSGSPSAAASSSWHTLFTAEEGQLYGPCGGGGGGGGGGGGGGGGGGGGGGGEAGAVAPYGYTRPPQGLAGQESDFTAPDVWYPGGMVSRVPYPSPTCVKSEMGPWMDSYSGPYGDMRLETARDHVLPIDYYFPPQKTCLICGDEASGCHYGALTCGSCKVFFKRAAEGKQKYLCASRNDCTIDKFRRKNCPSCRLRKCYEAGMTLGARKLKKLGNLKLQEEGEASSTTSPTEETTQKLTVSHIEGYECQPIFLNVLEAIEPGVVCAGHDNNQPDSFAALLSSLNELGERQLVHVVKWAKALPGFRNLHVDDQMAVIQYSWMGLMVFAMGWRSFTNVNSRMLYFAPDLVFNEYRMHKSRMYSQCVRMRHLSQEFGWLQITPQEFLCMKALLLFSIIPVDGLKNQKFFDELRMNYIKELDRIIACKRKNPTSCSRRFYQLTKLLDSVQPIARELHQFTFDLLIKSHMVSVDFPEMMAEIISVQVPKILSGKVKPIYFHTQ
# Sequence of Estrogen receptor beta (Homo sapiens) (Q92731 whole entry, looked up, the tested form may be a part): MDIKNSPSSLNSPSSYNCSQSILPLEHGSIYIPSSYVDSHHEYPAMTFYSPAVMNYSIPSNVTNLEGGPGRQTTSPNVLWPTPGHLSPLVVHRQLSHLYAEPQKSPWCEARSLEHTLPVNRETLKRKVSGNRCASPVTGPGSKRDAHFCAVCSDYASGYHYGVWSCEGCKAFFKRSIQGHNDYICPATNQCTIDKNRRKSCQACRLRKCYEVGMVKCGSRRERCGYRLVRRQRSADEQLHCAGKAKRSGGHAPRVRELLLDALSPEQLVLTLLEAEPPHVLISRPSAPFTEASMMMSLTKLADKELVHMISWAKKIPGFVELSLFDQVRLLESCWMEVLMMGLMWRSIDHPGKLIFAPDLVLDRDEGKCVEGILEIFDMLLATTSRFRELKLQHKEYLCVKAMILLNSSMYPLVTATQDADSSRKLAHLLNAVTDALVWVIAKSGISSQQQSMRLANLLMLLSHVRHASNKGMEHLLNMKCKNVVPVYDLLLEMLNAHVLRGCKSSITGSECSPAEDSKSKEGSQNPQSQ
# Sequence of PGR (gene 5241) (P06401 whole entry, looked up): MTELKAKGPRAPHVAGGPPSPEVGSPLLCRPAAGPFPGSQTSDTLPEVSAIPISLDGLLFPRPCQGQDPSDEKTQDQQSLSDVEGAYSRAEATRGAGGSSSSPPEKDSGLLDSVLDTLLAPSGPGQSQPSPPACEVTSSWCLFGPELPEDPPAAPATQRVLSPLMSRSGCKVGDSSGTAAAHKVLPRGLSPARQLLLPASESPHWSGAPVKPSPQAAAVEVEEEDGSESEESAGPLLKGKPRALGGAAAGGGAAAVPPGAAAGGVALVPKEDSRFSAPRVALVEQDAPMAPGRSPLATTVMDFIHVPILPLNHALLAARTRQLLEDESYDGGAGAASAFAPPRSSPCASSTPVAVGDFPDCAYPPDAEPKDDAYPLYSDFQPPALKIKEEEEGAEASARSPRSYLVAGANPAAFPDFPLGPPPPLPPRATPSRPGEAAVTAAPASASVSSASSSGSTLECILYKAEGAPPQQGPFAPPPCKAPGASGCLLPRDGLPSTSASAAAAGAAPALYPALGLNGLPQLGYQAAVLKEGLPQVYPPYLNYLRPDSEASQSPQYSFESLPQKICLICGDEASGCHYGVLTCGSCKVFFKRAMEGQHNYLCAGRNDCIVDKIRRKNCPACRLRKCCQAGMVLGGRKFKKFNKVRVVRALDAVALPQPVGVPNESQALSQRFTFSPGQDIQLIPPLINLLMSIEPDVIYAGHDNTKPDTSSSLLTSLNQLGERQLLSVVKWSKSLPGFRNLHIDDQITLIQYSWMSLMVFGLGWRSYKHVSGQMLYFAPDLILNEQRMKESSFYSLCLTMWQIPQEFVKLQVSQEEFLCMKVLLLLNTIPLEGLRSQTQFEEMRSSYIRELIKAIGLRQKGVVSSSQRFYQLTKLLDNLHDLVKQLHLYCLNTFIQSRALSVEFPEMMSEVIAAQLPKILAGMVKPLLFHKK
# Sequence of guinea pig Sigma Receptor, Non-selective Binding, SIGMAR1 (gene 100135589) (Q60492 whole entry, looked up): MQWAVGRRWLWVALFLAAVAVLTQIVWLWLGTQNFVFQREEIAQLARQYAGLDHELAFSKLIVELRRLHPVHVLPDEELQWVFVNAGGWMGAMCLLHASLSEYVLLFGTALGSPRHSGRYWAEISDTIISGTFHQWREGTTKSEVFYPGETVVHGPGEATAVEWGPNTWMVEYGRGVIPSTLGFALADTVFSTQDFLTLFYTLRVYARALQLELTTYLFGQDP
# Sequence of Androgen Receptor/SRC-1 Co-activator, AR (gene 367) (P10275 whole entry, looked up, the tested form may be a part): as the sequence (P10275 whole entry, looked up) above
smiles,measurement,setting,value
O=P(O)(O)O,outcome,[1],inactive
same,outcome,[2],inactive
same,outcome,[3],inactive
CC1CCC(C(C)C)C(O)C1 (configuration not stated),outcome,[4],inactive
same,outcome,[1],inactive
same,outcome,[5],inactive
same,outcome,[3],inactive
Nc1ccc2cc(S(=O)(=O)O)cc(O)c2c1N=Nc1ccccc1C(F)(F)F,outcome,[1],inactive
same,AC50,[6],20 µM (active)
same,AC50,[7],2.32 µM (active)
same,outcome,[3],inactive
CCOC(=O)[C@@H](C)Oc1ccc(Oc2nc3ccc(Cl)cc3o2)cc1,outcome,[4],inactive
same,outcome,[1],inactive
same,outcome,[5],inactive
same,outcome,[3],inactive
CC(C)CCCCCCc1ccc(OCCOCCO)cc1,AC50,[8],36.5 µM (active)
same,AC50,[1],38.6 µM (active)
same,outcome,[2],inactive
same,AC50,[5],3.19 µM (active)
same,AC50,[3],25 µM (active)
same,outcome,[9],inactive
O=Cc1ccccc1S(=O)(=O)O,outcome,[1],inactive
same,outcome,[3],inactive
C=Cc1ccc(C)cc1,outcome,[1],inactive
same,outcome,[3],inactive
C=C(C)C(=O)OCCOCCOCCOC(=O)C(=C)C,outcome,PGR (gene 5241),inactive
COS(=O)(=O)O,outcome,[1],inactive
same,outcome,[3],inactive
O=C(c1ccccc1)C(O)c1ccccc1 (configuration not stated),outcome,[1],inactive
same,outcome,[3],inactive
CS(=O)(=O)c1ccc(C2=C(c3ccccc3)C(=O)OC2)cc1,outcome,PGR (gene 5241),inactive
CN(C)c1cccc(O)c1,outcome,[1],inactive
same,outcome,[7],inactive
same,outcome,[3],inactive
C=C(C)[C@@H]1CC=C(C)C(=O)C1,outcome,[1],inactive
same,outcome,[3],inactive
CCCCCCC(C)(C)S,outcome,[1],inactive
same,outcome,[7],inactive
same,outcome,[3],inactive
C=C[Si]1(C)O[Si](C)(C=C)O[Si](C)(C=C)O[Si](C)(C=C)O1 (configuration not stated),AC50,[1],23.8 µM (active)
same,outcome,[7],inactive
same,outcome,[3],inactive
CN1C(=O)c2ccccc2C1=O,outcome,[1],inactive
same,outcome,[3],inactive
CC1CC(O)CC(C)(C)C1 (configuration not stated),outcome,[1],inactive
same,outcome,[3],inactive
COC(=O)c1ccc(C)cc1C1=NC(C)(C(C)C)C(=O)N1 (configuration not stated) (tested in a mixture with another compound),outcome,[1],inactive
same,outcome,[3],inactive
CCOc1ccccc1O,outcome,[1],inactive
same,outcome,[3],inactive
O=[N+]([O-])c1ccc(O)cc1C(F)(F)F,AC50,[1],64.6 µM (active)
same,AC50,[3],68.4 µM (active)
CCOC(=O)c1ccc(N)cc1,outcome,[1],inactive
same,AC50,[7],41.6 µM (active)
same,outcome,[3],inactive
CCOc1ccc(N=Nc2ccc(C=Cc3ccc(N=Nc4ccc(OCC)cc4)cc3S(=O)(=O)O)c(S(=O)(=O)O)c2)cc1,AC50,[10],12.9 µM (active)
same,AC50,[6],14.1 µM (active)
same,AC50,[2],695 nM (active)
same,outcome,[7],inactive
CCCCCCCCc1ccc(S(=O)(=O)O)cc1,AC50,[10],16.8 µM (active)
same,AC50,[7],4.22 µM (active)
same,outcome,[7],inactive
same,outcome,[3],inactive
C=CC(C)(O)CCC=C(C)C (configuration not stated),outcome,[1],inactive
same,outcome,[7],inactive
same,outcome,[3],inactive
c1ccc(Oc2ccccc2)cc1,outcome,[1],inactive
same,outcome,[3],inactive
C=CC(=O)OCCCC,outcome,[1],inactive
same,outcome,[3],inactive
CCC(=O)O[C@@H]1C[C@H]2CC[C@]1(C)C2(C)C,outcome,[1],inactive
same,outcome,[7],inactive
same,outcome,[3],inactive
CC(C)CCCCCCCCCCCCCCC(=O)O,outcome,[1],inactive
same,outcome,[7],inactive
same,outcome,[3],inactive
Nc1ccccc1[N+](=O)[O-],outcome,[1],inactive
same,outcome,[7],inactive
same,outcome,[3],inactive
OCC#CCO,outcome,[1],inactive
same,outcome,[3],inactive
CCCCCC(C=O)=Cc1ccccc1,outcome,[1],inactive
same,outcome,[3],inactive
CC(C)Nc1nc(N)nc(Cl)n1,outcome,[1],inactive
same,outcome,[3],inactive
CCCCCCC(=O)c1ccccc1,outcome,[1],inactive
same,outcome,[3],inactive
ON=C1CCCCC1,outcome,[1],inactive
same,outcome,[3],inactive
C=C(C)C(=O)OCCOC1CC2CC1C1C=CCC21 (configuration not stated),outcome,[1],inactive
same,outcome,[3],inactive
CCC1(C)NC(=O)NC1=O (configuration not stated),outcome,[1],inactive
same,outcome,[3],inactive
C[Si](C)(C)O[Si](C)(C)C,outcome,[1],inactive
same,outcome,[3],inactive
CCC(C)c1cc([N+](=O)[O-])cc([N+](=O)[O-])c1OC(=O)OC(C)C (configuration not stated),outcome,PGR (gene 5241),inactive
CCCCCCCCCC(=O)OC,outcome,[1],inactive
same,outcome,[3],inactive
CCCCOC(=O)CCCCCCCC(=O)OCCCC,outcome,[1],inactive
same,outcome,[3],inactive
CCCC(=O)OC(C)(C)Cc1ccccc1,outcome,[1],inactive
same,AC50,[7],13.4 µM (active)
same,outcome,[3],inactive
CN1CCOCC1,outcome,[1],inactive
same,outcome,[3],inactive
C#CC(C)(O)CC(C)C (configuration not stated),outcome,[1],inactive
same,outcome,[3],inactive
C=C1C[C@]23C[C@@]1(O)CC[C@H]2[C@@]12C=C[C@H](O)[C@@](C)(C(=O)O1)[C@H]2[C@@H]3C(=O)O,outcome,[7],inactive
C=C(C)[C@H]1CC=C(C)C(=O)C1,outcome,[11],inactive
CC(C)(C)CC(C)(C)c1ccc(OCCOCC[N+](C)(C)Cc2ccccc2)cc1,AC50,[12],1.75 µM (active)
CCCCCCCC(=O)OCC(O)CO (configuration not stated),outcome,[2],inactive
same,outcome,[3],inactive
NC(=S)NNC(N)=S,outcome,[13],inactive
Cc1cc(=O)oc2cc(N(C)C)ccc12,AC50,[14],14.6 µM (active)
same,outcome,[3],inactive
Cc1ccc(S(N)(=O)=O)cc1,outcome,[2],inactive
C1=CC2C3C=CC(C3)C2C1 (configuration not stated),AC50,[15],13 µM (active)
same,AC50,[7],2.39 µM (active)
same,outcome,[3],inactive
CCCCCCCCCCCCCCCC(=O)OC/C=C(C)/C=C/C=C(C)/C=C/C1=C(C)CCCC1(C)C,outcome,[13],inactive
CCN(CCC#N)c1ccc(N=Nc2ccc([N+](=O)[O-])cc2)cc1,outcome,[12],inactive
same,outcome,[13],inactive
CN(c1nccc(=O)[nH]1)C1CCN(c2nc3ccccc3n2Cc2ccc(F)cc2)CC1,outcome,PGR (gene 5241),inactive
same,AC50,[15],0.976 µM (active)
same,AC50,[12],1.76 µM (active)
same,AC50,[16],11.5 µM (active)
same,outcome,[13],inactive
